# Assay results taken from PubChem BioAssay.
# Activity calls are given as the source filed them.
# Experiments:
# [1] = biological target: Albumin (Bos taurus) (UniProt P02769); assay: bovine serum albumin binders on microarray, profiling panel, artefact control for SMM control protein annotation, biochemical, small-molecule microarray, Alexa647 label, 635/667 nm fluorescence (AID 1118); conditions: BSA-A647 binding, fluorescence 635 nm, higher = more signal;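 also: score merges 667 nm emission intensity and signal-to-noise per printed compound spot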
# Chain of Albumin (Bos taurus) (P02769 whole entry, looked up): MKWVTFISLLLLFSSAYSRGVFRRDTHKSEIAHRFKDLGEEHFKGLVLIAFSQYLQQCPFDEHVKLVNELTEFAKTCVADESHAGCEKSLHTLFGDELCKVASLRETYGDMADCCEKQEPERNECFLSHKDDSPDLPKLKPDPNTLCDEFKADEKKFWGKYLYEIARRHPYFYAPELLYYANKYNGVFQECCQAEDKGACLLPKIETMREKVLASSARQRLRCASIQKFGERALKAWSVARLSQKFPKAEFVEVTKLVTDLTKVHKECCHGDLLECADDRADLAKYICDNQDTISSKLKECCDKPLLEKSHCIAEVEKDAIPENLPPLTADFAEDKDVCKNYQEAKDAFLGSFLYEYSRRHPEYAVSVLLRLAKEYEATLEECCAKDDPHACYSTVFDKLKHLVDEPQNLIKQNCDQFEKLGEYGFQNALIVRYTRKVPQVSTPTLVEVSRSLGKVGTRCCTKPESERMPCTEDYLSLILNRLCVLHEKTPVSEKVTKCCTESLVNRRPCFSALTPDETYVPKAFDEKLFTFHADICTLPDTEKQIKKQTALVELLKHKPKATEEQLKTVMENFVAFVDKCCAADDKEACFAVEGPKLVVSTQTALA
# [2] = small-molecule microarray binders of probe aXIP, primary screen, biochemical, NeuroSMM set, 635/667 nm fluorescence (AID 1119); conditions: higher = more signal, called active from +8 up or from −8 down unless noted;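 also: probe is the protein aXip251-270 applied at 1 µg/mL to compound-printed slides; binding of probe to printed compounds measured as 667 nm fluorescence plus signal to noise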
# [3] = small-molecule binders of probe aNOTCH3, primary screen, biochemical, small-molecule microarray, 635/667 nm fluorescence (AID 1120); conditions: higher = more signal; small-molecule microarray, probe aNOTCH3, fluorescence unless noted;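 also: probe is a biotin-tagged antibody raised against NOTCH3 rather than NOTCH3 protein; score merges spot fluorescence near 667 nm with spot signal to noise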
# [4] = small-molecule binders of probe aNOTCH2, primary screen, biochemical, small-molecule microarray, 635/667 nm fluorescence (AID 1121); conditions: higher = more signal; small-molecule microarray, probe aNOTCH2, fluorescence unless noted;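 also: score merges feature fluorescence read at 667 nm with its signal to noise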
# [5] = biological target: Carbonic anhydrase 2 (Homo sapiens) (UniProt P00918); assay: CAII small-molecule binders, profiling panel, biochemical, small-molecule microarray, Alexa647-labelled CAII (AID 1122); conditions: CAII-A647 binding fluorescence, higher = more signal
# [6] = COS7 lysate on small-molecule microarray, probe aHis, 635 nm (AID 1123); conditions: higher = more signal; small-molecule microarray, COS7 cell lysate, probe aHis, fluorescence unless noted;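 also: z-score combines 667nm fluorescence intensity with signal-to-noise per printed compound spot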
# [7] = compound binding in COS7 lysate, probe aLAP1, primary screen, cell lysate, small-molecule microarray (AID 1124); conditions: higher = more signal; small-molecule microarray, COS7 cell lysate, probe aLAP1, fluorescence unless noted;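 also: lysate comes from COS7 cells expressing LAP1 and is applied at 0.3 µg/mL; score merges spot fluorescence near 667 nm with signal-to-noise over triplicate slides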
# [8] = tested on: Sam68 (KHDRBS1); assay: Sam68 small-molecule binders, primary screen, biochemical, small-molecule microarray, 635 nm fluorescence (AID 1125); conditions: small-molecule microarray binding, higher = more signal;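 also: score merges 667 nm channel intensity with signal to noise over triplicate slides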
# [9] = tested on: Chordin-like protein 2 (CHRDL2); assay: CHRDL2 small-molecule binders, primary screen, biochemical, small-molecule microarray, 635 nm fluorescence (AID 1126); conditions: small-molecule microarray binding, fluorescence 635 nm; higher = more signal;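 also: printed compound slides probed with Chrdl2 protein at 4 µg/mL for 1 h at 4 C; score merges 667 nm emission intensity with signal to noise over three replicate slides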
# [10] = biological target: Concanavalin-A (Canavalia ensiformis) (UniProt P02866); assay: ConA small-molecule binders, primary screen, artefact control for SMM control protein annotation, biochemical, small-molecule microarray, Alexa647 label, 635 nm (AID 1127); conditions: ConA-A647 binding fluorescence, higher = more signal;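 also: z combines 667 nm emission intensity with signal-to-noise across three replicate slides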
# Chain of Concanavalin-A (Canavalia ensiformis) (P02866 whole entry, looked up): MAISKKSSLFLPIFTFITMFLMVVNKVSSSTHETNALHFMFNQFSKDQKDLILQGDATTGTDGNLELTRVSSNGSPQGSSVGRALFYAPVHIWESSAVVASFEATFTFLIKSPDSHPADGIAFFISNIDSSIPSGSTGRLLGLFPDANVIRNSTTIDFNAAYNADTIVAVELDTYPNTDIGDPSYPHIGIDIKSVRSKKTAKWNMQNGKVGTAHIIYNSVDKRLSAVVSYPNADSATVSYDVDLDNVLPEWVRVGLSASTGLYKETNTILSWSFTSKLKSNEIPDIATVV
# [11] = anti-His antibody binders, primary screen, artefact control for SMM control protein annotation, biochemical, small-molecule microarray, 635 nm fluorescence (AID 1128); conditions: anti-His Alexa647 antibody binding, higher = more signal;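 also: score merges feature fluorescence with signal-to-noise for each printed compound spot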
# [12] = tested on: Human papillomavirus type 1a E7 protein (residues 1-88); assay: HPV1a E7 small-molecule binders, primary screen, biochemical, small-molecule microarray, residues 1-88, 635 nm (AID 1129); conditions: small-molecule microarray binding, fluorescence 635 nm; higher = more signal
# [13] = biological target: Focal adhesion kinase 1 (Homo sapiens) (UniProt Q05397); assay: small-molecule microarray binders of FAK, primary screen, biochemical, 635/667 nm fluorescence, BSA, DTT (AID 1130); conditions: PTK2 binding, 635 nm fluorescence, higher = more signal;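 also: composite of spot emission at 667 nm and signal to noise over triplicate slides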
# Chain of Focal adhesion kinase 1 (Homo sapiens) (Q05397 whole entry, looked up): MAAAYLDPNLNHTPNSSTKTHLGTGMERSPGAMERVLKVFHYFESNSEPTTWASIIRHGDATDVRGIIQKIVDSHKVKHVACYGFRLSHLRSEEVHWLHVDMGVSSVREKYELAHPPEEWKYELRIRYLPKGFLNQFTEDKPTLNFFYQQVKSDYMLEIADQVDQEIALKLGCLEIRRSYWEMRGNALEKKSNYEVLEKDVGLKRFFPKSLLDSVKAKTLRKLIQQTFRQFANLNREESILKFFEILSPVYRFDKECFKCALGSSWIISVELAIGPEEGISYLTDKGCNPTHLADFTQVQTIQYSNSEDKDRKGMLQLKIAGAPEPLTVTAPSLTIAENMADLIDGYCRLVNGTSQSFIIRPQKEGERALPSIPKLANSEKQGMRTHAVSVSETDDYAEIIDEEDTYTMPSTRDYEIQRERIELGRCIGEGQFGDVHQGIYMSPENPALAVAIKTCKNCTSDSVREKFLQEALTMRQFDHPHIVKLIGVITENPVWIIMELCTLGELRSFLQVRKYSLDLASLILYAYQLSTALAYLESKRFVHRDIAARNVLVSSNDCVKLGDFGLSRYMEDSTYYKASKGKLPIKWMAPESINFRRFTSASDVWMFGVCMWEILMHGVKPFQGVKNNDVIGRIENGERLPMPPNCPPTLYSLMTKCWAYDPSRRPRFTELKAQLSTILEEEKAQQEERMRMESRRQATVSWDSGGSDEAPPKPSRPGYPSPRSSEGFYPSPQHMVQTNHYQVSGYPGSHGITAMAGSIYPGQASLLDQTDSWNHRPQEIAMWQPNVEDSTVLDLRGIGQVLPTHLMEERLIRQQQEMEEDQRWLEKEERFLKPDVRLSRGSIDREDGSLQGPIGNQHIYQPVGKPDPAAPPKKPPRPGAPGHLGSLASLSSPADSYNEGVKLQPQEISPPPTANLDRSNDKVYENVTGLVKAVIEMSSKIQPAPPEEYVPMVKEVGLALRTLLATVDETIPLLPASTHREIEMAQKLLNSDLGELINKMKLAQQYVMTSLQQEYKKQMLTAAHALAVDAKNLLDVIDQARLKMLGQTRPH
# [14] = tested on: Fibrinogen (Alexa647-labelled); assay: fibrinogen binders on compound microarrays, profiling panel, artefact control for SMM control-protein annotation, biochemical, small-molecule microarray, 635/667 nm fluorescence (AID 1131); conditions: fibrinogen-A647 binding fluorescence, higher = more signal;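 also: z-score merges 667 nm fluorescence with per-spot signal-to-noise over triplicate slides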
# [15] = biological target: Follistatin (Homo sapiens) (UniProt P19883); assay: follistatin binders on small-molecule microarrays, primary screen, biochemical, small-molecule microarray, 635/667 nm fluorescence (AID 1132); conditions: FST binding, 635 nm fluorescence, higher = more signal
# Chain of Follistatin (Homo sapiens) (P19883 whole entry, looked up): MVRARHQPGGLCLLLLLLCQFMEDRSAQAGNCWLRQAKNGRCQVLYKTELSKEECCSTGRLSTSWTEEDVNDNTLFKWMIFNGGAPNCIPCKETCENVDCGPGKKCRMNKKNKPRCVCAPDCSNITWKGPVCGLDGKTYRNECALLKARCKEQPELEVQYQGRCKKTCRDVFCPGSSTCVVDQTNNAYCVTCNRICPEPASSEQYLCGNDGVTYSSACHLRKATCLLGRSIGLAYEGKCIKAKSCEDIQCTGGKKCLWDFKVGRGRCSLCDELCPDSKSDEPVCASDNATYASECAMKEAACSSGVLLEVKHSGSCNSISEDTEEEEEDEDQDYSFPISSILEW
# [16] = biological target: Fibroblast growth factor 2 (Homo sapiens) (UniProt P09038); assay: FGF2 binders on small-molecule microarrays, primary screen, biochemical, small-molecule microarray, 635/667 nm fluorescence (AID 1133); conditions: small-molecule microarray binding, FGF2, fluorescence 635/667; higher = more signal
# Chain of Fibroblast growth factor 2 (Homo sapiens) (P09038 whole entry, looked up): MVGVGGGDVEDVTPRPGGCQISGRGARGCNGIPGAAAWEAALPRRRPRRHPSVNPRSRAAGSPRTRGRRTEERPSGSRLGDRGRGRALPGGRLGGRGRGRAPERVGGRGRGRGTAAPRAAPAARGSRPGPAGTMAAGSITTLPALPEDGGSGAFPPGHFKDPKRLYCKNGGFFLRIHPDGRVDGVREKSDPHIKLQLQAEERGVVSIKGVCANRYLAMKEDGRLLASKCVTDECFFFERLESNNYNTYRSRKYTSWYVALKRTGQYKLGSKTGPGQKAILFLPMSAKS
# [17] = mitochondrial membrane potential change in A549 cells, profiling panel, cell-based, JC-1 fluorescence, basal, 24 h, 100 nL (AID 1138); conditions: higher = more signal;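 also: A549 lung adenocarcinoma cells under basal conditions with no added stimulus; test concentration not given here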
# [18] = tested on: Lefty1; assay: Lefty1 binders on small-molecule microarrays, primary screen, biochemical, small-molecule microarray, 635/667 nm fluorescence (AID 1139); conditions: small-molecule microarray binding, fluorescence 635/667; higher = more signal
# [19] = tested on: wheat germ agglutinin (Triticum aestivum), Alexa647-labelled; assay: wheat germ agglutinin binders on compound microarrays, profiling panel, artefact control for SMM control-protein annotation, biochemical, small-molecule microarray, 635/667 nm fluorescence (AID 1140); conditions: WGA-A647 binding, 635 nm fluorescence, higher = more signal;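 also: score merges 667 nm feature emission with signal to noise over triplicate slides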
# [20] = biological target: Luciferin 4-monooxygenase (Photinus pyralis) (UniProt P08659); assay: firefly luciferase enzyme inhibitors, primary screen, biochemical, luminescence, purified enzyme, 2006 set (AID 1141); conditions: SteadyGlo luminescence, 30 min; higher = more signal, called active from +8 up or from −8 down unless noted;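 also: cell-free assay with purified firefly luciferase at 100 ng per well in PBS; test concentration not given here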
# Chain of Luciferin 4-monooxygenase (Photinus pyralis) (P08659 whole entry, looked up): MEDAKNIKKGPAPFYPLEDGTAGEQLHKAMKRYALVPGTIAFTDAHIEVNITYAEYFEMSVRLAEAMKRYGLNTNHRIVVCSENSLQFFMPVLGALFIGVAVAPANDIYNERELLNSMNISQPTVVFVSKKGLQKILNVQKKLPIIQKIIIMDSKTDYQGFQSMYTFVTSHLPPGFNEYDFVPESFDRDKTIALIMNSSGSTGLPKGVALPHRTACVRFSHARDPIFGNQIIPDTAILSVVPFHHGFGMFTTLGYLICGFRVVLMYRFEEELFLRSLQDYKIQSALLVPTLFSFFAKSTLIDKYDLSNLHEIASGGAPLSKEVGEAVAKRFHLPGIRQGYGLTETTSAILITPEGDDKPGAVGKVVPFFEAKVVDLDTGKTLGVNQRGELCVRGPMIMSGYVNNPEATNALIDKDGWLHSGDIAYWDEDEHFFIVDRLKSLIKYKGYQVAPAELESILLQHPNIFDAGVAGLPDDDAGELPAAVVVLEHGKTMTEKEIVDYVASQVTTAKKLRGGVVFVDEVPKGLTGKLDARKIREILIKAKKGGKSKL
SMILES,composite z-score [1],composite Z-score [2],composite z-score [3],composite z-score [4],composite z-score [5],composite z-score [6],composite z-score [7],composite z-score [8],composite z-score [9],composite z-score [10],composite z-score [11],composite z-score [12],composite z-score [13],composite z-score [14],composite z-score [15],composite z-score [16],z-score [17],composite z-score [18],composite z-score [19],z-score [20]
COC(=O)[C@H]1C(=O)c2ccccc2O[C@@](C(=O)OC)(c2ccccc2)[C@@H]1c1ccccc1,-0.764,0.181 (inactive),-0.27,-0.125,-0.466,-0.583,-0.129,-0.988,-0.0221,-0.0286,-0.34,-1.34,0.0173,-1.75,-0.245,-0.105,-0.778,-0.0506,-0.738,0.164 (inactive)
CN1CCC(c2ccc(CO)cc2)=CC1c1cccs1 (stereo not given),-0.105,0.204 (inactive),0.956,-0.14,0.737,-0.563,0.179,-1.28,1.35,0.199,0.399,-0.668,0.903,-0.28,0.699,0.0576,0.389,1.35,0.244,-1.16 (inactive)
OCc1ccc(C2=CC(c3cccs3)N(Cc3cccc(OC(F)(F)F)c3)CC2)cc1 (stereo not given),0.343,-0.375 (inactive),-0.0596,-0.115,0.197,0.609,-0.368,0.277,0.396,-0.426,2.04,-0.38,0.147,-0.365,0.663,0.108,0.944,0.704,0.173,-1.26 (inactive)
C=C(CC1(C(C)NP(=O)(c2ccccc2)c2ccccc2)CC1)c1ccccc1 (stereo not given),0.314,-0.589 (inactive),0.143,0.038,0.596,3.14,0.425,1.18,-0.0819,0.711,2.95,1.25,0.788,0.94,0.3,-0.34,-0.147,0.0368,0.501,2.67 (inactive)
C[C@H]1O[C@H]2C3=C(C(=O)[C@@H]4O[C@@H]4[C@@H]3O)[C@@H]1[C@@H]1[C@@H](C)OC=C3[C@@H](O)[C@H]4O[C@H]4C(=O)[C@]312,0.664,0.19 (inactive),-0.0947,-0.125,0.26,-0.393,-0.494,-1.77,-0.0769,-1.83,-0.652,-0.539,-0.27,-0.727,-0.72,-0.0771,0.344,-0.235,0.202,-1.61 (inactive)
